Bioassay records: PubChem, National Center for Advancing Translational Sciences (NCATS)
HADH2 inhib: HADH2 (human) dehydrogenase inhibition; hit rate 3.4% among 73,000; AID 886; recombinant HADH2, NADH fluorescence, beta-hydroxybutyryl-CoA; Potency, µM (doses to about 57.1 µM), most hits filed as inhibitors; Q99714; further: nearly all actives have a fitted effect of over 60% in size
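Activity measured as NADH fluorescence gain (360/450 nm), taken as the change between first and last reads of a 4-min kinetic run. Conditions: pH 9.0 Tris buffer, 20 nM E. coli-expressed His-tagged enzyme, 1 mM NAD+, 90 uM beta-hydroxybutyryl-CoA; 15-min compound preincubation.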
4MU fluor: compound fluoresces in the 4-MU spectral region; hit rate 11% among 59,000; compound autofluorescence, 340/450 nm, 4-MU equivalents; active compounds read high; AID 589; max dye-equivalent concentration, M; in the data active means max dye-equivalent concentration above about 10 nM; inconclusive means mostly about 1.1 nM to 9.6 nM
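Intrinsic fluorescence at 340/450 nm (ex/em) was read after 15 min at room temperature in pH 8.0, 100 mM Tris. Each compound concentration expressed as 4-MU-equivalent concentration from a six-point 4-MU standard series on each plate.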
GBA activity: alters purified human glucocerebrosidase activity. AID 360. P04062. Potency, µM. purified enzyme, resorufin glucoside fluorescence (screen aimed at inhibitors), 20 min. hit rate 1.1% among 48,000; in the data active means potency below about 15 µM; inconclusive means mostly about 16 µM to 33 µM;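 further: the screen sought inhibitors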
Target sequence (P04062 whole entry, looked up): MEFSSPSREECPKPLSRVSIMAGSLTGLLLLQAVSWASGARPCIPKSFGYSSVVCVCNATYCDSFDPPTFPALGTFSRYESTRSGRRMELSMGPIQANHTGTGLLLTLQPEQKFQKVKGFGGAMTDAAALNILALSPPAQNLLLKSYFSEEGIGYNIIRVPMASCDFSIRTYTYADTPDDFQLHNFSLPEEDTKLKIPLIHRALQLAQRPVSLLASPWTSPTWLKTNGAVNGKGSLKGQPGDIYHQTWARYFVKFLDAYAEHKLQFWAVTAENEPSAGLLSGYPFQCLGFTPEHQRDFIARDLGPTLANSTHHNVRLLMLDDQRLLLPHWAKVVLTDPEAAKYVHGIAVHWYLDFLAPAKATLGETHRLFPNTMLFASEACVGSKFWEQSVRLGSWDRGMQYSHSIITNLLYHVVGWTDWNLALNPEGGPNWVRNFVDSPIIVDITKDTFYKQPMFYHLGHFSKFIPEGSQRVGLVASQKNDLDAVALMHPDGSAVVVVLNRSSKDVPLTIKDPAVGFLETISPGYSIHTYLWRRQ
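Compounds titrated against 0.2 nM normal enzyme, 30 uM resorufin beta-D-glucopyranoside substrate, citrate/phosphate buffer with taurocholate and tween-20, pH 5.9. Reaction ran 20 min at room temperature; fluorescence (Ex 548/Em 600) gave AC50.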
A350 fluor: compounds fluorescent in Alexa 350 spectral region. Compound autofluorescence, 340/450 nm, Alexa 350 dye-equivalents; active compounds read high. max dye-equivalent concentration, M. hit rate 11% among 59,000; in the data active means max dye-equivalent concentration above about 10 nM; inconclusive means mostly about 1.1 nM to 9.6 nM
AID923: qHTS Assay for Allosteric/Competitive Inhibitors of Caspase-1: Spectroscopic Profiling in AFC Spectral Region. hit rate 1.1% among 75,000. AID 923, 2007. Potency, µM (titrated, usually from 57.5 µM), actives largely listed as activators. compound fluorescence, AFC spectral region (405/520 nm)
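Compound autofluorescence profiled at 405 nm ex/520 nm em during kinetic caspase 1 run (50 nM enzyme, 5 uM Ac-WEHD-AFC, HEPES pH 7.5, 10 mM DTT). Titration up to 57 uM; baseline from regression intercept, normalized to AFC standard curve.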
HSD17B inh: inhibitors of human HSD17B10 dehydrogenase; recombinant HSD17B10, NADH fluorescence kinetic; Potency, µM (titrated, usually from 57.1 µM), usual class: inhibitors; hit rate 7.6% among 75,000; AID 893;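 further: the protocol describes HADH2 (HSD17B10) and not the HSD17B4 of the title; nearly all actives have a fitted effect of over 70% in size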
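His-tagged E. coli-expressed HADH2 at 20 nM in 100 mM Tris-HCl pH 9.0 with 0.01 % Tween-20, preincubated 15 min with compound at room temperature. Reaction with 1 mM NAD+ and 90 uM beta-hydroxybutyryl coenzyme A; NADH fluorescence (360/450 nm) read kinetically over 4 min, last minus first point.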
Hits are given with their value; n = inactive; u = inconclusive; x = not tested or not shown. Hits are enriched below; roughly 13% of the tested compounds scored in any of these assays. Unless noted, the call rests on the fitted dose curve; in most records, active means well fitted curve in the direction sought with a large enough effect; inconclusive means small, poorly fitted or top-dose-only effect, or another doubt; inactive means no such curve, though single readings can be large; an effect the other way counts as inactive or inconclusive.

SMILES	HADH2 inhib	4MU fluor	GBA activity	A350 fluor	AID923	HSD17B inh
CCCCCn1c2nc3ccccc3nc2c2c(=O)n(CC(C)C)cnc21	x	1.3e-08M	x	1.2e-08M	x	x
CCOC(=O)N1CCN(C(=O)c2cn(C)c(=O)c3c2c2ccccc2n3C)CC1	n	3.69e-07M	n	3.86e-07M	n	25.1µM
c1ncc(-c2ccoc2)c(NC2CC2)n1	10µM	n	x	n	n	n
COc1ccc(-c2cn3cccnc3n2)cc1NC(=O)CC(C)C	n	1.6e-07M	n	1.6e-07M	n	25µM
Cc1cc(C(=O)NCCN2CCN(c3cccc(Cl)c3)CC2)n(-c2ccccc2)n1	n	x	x	x	n	n
O=C(O)Cn1nc(-c2ccccc2)c2ccccc21	u	x	x	x	n	u
CN1CCN(CCNC(=O)c2cc3c(=O)n(C)c4ccccc4c3n2C)CC1	n	x	x	x	n	u
CC[C@H](C)[C@H](NC(=O)OCC1c2ccccc2-c2ccccc21)C(=O)O	x	x	x	x	n	u
CCCCn1c(CN2C(=O)c3ccccc3C2=O)nc2ccccc2c1=O	n	x	x	x	n	n
CCSc1nc(N2CCOCC2)c2c(c1C#N)CCCC2	n	n	n	n	n	n
CC(C)Cn1cc(C(=O)NCc2cccs2)c2c3ccccc3n(C)c2c1=O	n	6.99e-08M	n	6.85e-08M	n	n
Cc1cc(C)c2nc(SCC#N)cc(C)c2c1	n	n	u	n	n	n
O=c1[nH]c2ccc(S(=O)(=O)N3CCN(C4CCCCC4)CC3)cc2[nH]c1=O	u	u	n	u	n	32µM
O=S(=O)(c1ccc(S(=O)(=O)N2CCN(C3CCCCC3)CC2)cc1)N1CCCCCC1	n	n	n	n	n	n
COc1ccc(OC)c(C2CC(=O)N3CN(c4ccc(C)c(Cl)c4)CSC3=C2C#N)c1 (configuration not stated)	u	x	x	x	n	u
Cc1cc(C(=O)OCc2nnc(-c3ccccc3)o2)c(C)n1-c1ccccc1	n	n	n	n	n	n
Cn1cc(C(=O)NCCN2CCN(c3cccc(Cl)c3)CC2)c2c3ccccc3n(C)c2c1=O	n	3.09e-08M	n	2.95e-08M	n	n
CC(O)c1cccc(NC2=CC(=O)CC(C)(C)C2)c1 (configuration not stated)	n	4.1e-08M	n	4.7e-08M	n	n
C=CCOC(=O)COc1ccc2c(C)c(C)c(=O)oc2c1	n	x	x	x	n	25µM
CCOC(=O)CCc1c(C)c2ccc(OCc3nn[nH]n3)cc2oc1=O	20µM	3.2e-08M	n	4e-08M	n	25µM
COCCNC(=O)C(c1ccco1)N(C(=O)Cn1nnc2ccccc21)c1ccccc1C (configuration not stated)	n	n	n	n	n	n
CCCC(=O)Nc1cc(-c2cn3cccnc3n2)ccc1OC	n	1.9e-07M	n	1.8e-07M	n	32µM
Cc1ccc(N(CN2C(=O)NC(C)(C)C2=O)CN2C(=O)NC(C)(C)C2=O)cc1	x	n	x	n	x	x
OCc1ccc(-c2nn(Cc3ccccc3)c3ccccc23)o1	u	u	x	u	n	25µM
COc1cccc(C2CC(=O)N3CN(c4ccccc4F)CSC3=C2C#N)c1 (configuration not stated)	1.3µM	x	x	x	n	u
SMILES	HADH2 inhib	4MU fluor	GBA activity	A350 fluor	AID923	HSD17B inh
N#Cc1c(N2CCOCC2)nc(N2CCCCC2)c2c1CCN(C1CCCCC1)C2	x	3.5e-08M	x	4.5e-08M	x	x
CC(C)CC(=O)Nc1ccc(-c2cn3ccsc3n2)cc1	n	n	x	n	n	n
Cc1cc(C)cc(OCC(=O)Nc2cccc(-c3nnc(-c4ccco4)o3)c2)c1	n	n	n	n	n	u
COc1c(O)c(O)cc2c1oc1c3cc(C)ccc3oc(=O)c21	x	x	x	x	n	10µM
CC(C)CCNC(=O)C(c1ccco1)N(Cc1cccs1)C(=O)Cn1nnc2ccccc21 (configuration not stated)	n	n	x	n	n	n
O=C(Cn1c(=O)oc2cc(S(=O)(=O)N3CCCCCC3)ccc21)NC1CCCCCCC1	n	x	x	x	n	n
COc1cccc(NC2=CC(=O)CC(C)(C)C2)c1	n	u	n	u	n	n
CCCCOC(=O)NS(=O)(=O)c1sc(CC(C)C)cc1-c1ccc(Cn2c(CC)nc3c(C)cc(C)nc32)cc1	n	n	x	n	n	n
Cc1nc2ccccn2c1-c1nnco1	u	u	n	u	n	32µM
